In PubChem BioAssay (Tox21) one finds Potency and max response data, which are given here for 29 compounds.

Structures are written as SMILES. Records with an inconclusive call do not appear. Values without a mark were called inactive. The source made the active and inactive calls. The call rests on the fitted dose curve; in most records, active means well fitted curve in the direction sought with a large enough effect in the repeat runs; inconclusive means weak or mixed curves; inactive means no such curve, though single readings can be large; an effect the other way counts as inactive or inconclusive.

Test [1] in a line: qHTS RealTime-Glo MT Cell Viability Assay in HEK293 cells - 16 hour (AID 1224872). Further: nearly all actives have a fitted effect of over 50% in size. The method, boiled down: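 Viability tracked continuously by luminescence as live cells reduce a prosubstrate for NanoLuc; HEK293 cells preincubated 5 h, compound-treated at 37 C, and read at 0, 8, 16, 24, 32 and 40 h.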
In general terms: Quantitative high-throughput screening tests each substance at several concentrations.

The nature of test [2]: qHTS RealTime-Glo MT Cell Viability Assay in HEK293 cells - 40 hour (AID 1224874). Further: nearly all actives have a fitted effect of over 50% in size. To be noted: RealTime-Glo luminescence; max response: stronger effect = lower value. The method, boiled down: (§1)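 Real-time viability in HEK293: signal arises when living cells convert a prosubstrate for NanoLuc in the medium, so luminescence tracks viable cell number. Compound (23 nL, DMSO) added 5 h post-seeding; kinetic reads at 0–40 h, 37 C.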

Test [3] in a line: A CellTox Green Cytotoxicity Assay to monitor cytotoxicity in HEK293 cells - 24 hour (AID 1224875). Further: nearly all actives have a fitted effect of over 45% in size. An outline of the steps: (§2)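 Cells (HEK293, 600/well) and dye reagent are dispensed together. After 5 h at 37 C, 23 nL compound is pinned in. Plates stay at 37 C for 40 h with fluorescence read at 0h, 8h, 16h, 24h, 32h and 40h.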
A short description of test [4]: qHTS RealTime-Glo MT Cell Viability Assay in HepG2 cells - 32 hour (AID 1224877). Further: nearly all actives have a fitted effect of over 55% in size. An outline of the steps: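 Viability was tracked continuously by NanoLuc luminescence from prosubstrate reduced by living HepG2 cells, at successive time points over 40 h of compound exposure. Cells with reagent were preincubated 5 h at 37 °C before compound addition.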
Test [5] in a line: A CellTox Green Cytotoxicity Assay to monitor cytotoxicity in HepG2 cells - 24 hour (AID 1224878). Further: nearly all actives have a fitted effect of over 45% in size. The method, boiled down:
(§3)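 Cells and non-lytic dye reagent are dispensed together (600 HepG2 cells/well) and incubated 5 h before DMSO compound transfer. Kinetic fluorescence is then recorded in the same wells during 40 h at 37 C.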

A short description of test [6]: qHTS RealTime-Glo MT Cell Viability Assay in HEK293 cells - 0 hour (AID 1224880). Further: nearly all actives have a fitted effect of over 45% in size. The method, boiled down:
as §1

A short description of test [7]: A CellTox Green Cytotoxicity Assay to monitor cytotoxicity in HepG2 cells - 16 hour (AID 1224876). Further: nearly all actives have a fitted effect of over 45% in size. The method, boiled down:
as §3

The nature of test [8]: A CellTox Green Cytotoxicity Assay to monitor cytotoxicity in HEK293 cells - 32 hour (AID 1224881). Further: nearly all actives have a fitted effect of over 40% in size. The method, boiled down: as §2
Test [9] can be described thus: A CellTox Green Cytotoxicity Assay to monitor cytotoxicity in HepG2 cells - 40 hour (AID 1224879). Further: nearly all actives have a fitted effect of over 40% in size. An outline of the steps:
as §3

A short description of test [10]: qHTS RealTime-Glo MT Cell Viability Assay in HepG2 cells - 8 hour (AID 1224873). Further: nearly all actives have a fitted effect of over 55% in size. The method, boiled down:
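Real-time viability: cells seeded at 600 per well together with NanoLuc and cell-permeant prosubstrate, compounds added after 5 h incubation. Luminescence tracked at 0, 8, 16, 24, 32 and 40 h of exposure.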
On the % scale 0 is the no-effect control and ±100 the full control effect; potency means the concentration at half of the fitted maximal effect.

Consider `C=CC(=O)OCC(O)COc1ccccc1` (stereo unspecified), for which the Potency result in test [1], in test [3], in [4], in [5] and in test [6] was “inactive” in each case. Moreover, the max response in test [2] was 8.54%.
Turning to `CN(C)c1ccc(N=Nc2ccccc2C(=O)O)cc1`, the Potency entry in test [1], in test [3], in [7], in test [6] and in test [8] was “inactive” throughout. For the same compound, in test [2], the max response was 2%.
As to `C[C@@]12C(=O)OC(=O)[C@]1(C)C1CCC2O1`, the Potency in [1] is 5.35 µM (active); in [2] it was 6.01 µM (active); in [7] it was 23.9 µM (active); in test [9], 10.7 µM (active). Further, the Potency result in [6] and in test [8] was “inactive” each time.
For the compound `CC(C(O)c1ccccc1)N(C)CCOC(c1ccccc1)c1ccccc1` (stereo unspecified), the Potency in test [1] was 21.3 µM (active); in test [2], 23.9 µM (active); in test [7], 23.9 µM (active); in [5] it was 26.8 µM (active); in test [9] it was 26.8 µM (active); in [8], 26.8 µM (active). Also, in test [6], the Potency entry is “inactive”.
In the case of `O=C(NO)c1ccccc1`, the Potency result in test [10], in test [4] and in test [6] was “inactive” each time.
Turning to `Nc1cc(Cl)c([N+](=O)[O-])cc1O`, the Potency result in test [10], in test [3], in test [7], in test [4], in test [9] and in test [6] was “inactive” each time. The Potency entry in test [8] is “inactive”.
On to `CC(C)C(=O)OCc1ccccc1`, for which the Potency result in [10] and in [4] was “inactive” each time. The max response in [2] is 18.1%.
Turning to `c1cc(OCC2CO2)cc(OCC2CO2)c1` (stereo unspecified), the Potency entry in test [10], in test [3], in test [7], in [6] and in test [8] was “inactive” each time. Further, the Potency in test [2] is 12.2 µM (active).
Consider `CCCSS/C(CCO)=C(\C)N(C=O)Cc1cnc(C)nc1N`, for which the Potency entry in [10], in [3], in test [7], in test [5], in test [6] and in test [8] was “inactive” each time. Moreover, in test [9], the Potency is 26.8 µM (active).
For the compound `Cc1nc(Nc2ncc(C(=O)Nc3c(C)cccc3Cl)s2)cc(N2CCN(CCO)CC2)n1`, the Potency entry in test [10], in test [3] and in test [8] was “inactive” throughout. The Potency in test [5], in test [9] and in [6] was 26.8 µM (active) each time.
`CC(O)C#CC(C)O` (stereo unspecified): in [6], the Potency result was “inactive”. Further, the Potency in test [8] was 54.4 µM (active).
On to `CCCCCCCC/C=C\CCCCCCCC(=O)OCCOC(=O)CCCCCCC/C=C\CCCCCCCC`, for which the Potency entry in test [10], in [3], in test [7], in [5], in [9] and in [8] was “inactive” in each case. Further, in test [2], the max response is -19.3%.
With `OCCN1CN(CCO)CN(CCO)C1`, the Potency result in [10], in test [4], in [5], in [9], in [6] and in test [8] was “inactive” each time.
Consider `Cc1ccc(N)cc1O`, for which the Potency entry in test [10], in test [4] and in test [6] was “inactive” throughout.
Regarding `CC(C)(C)c1cc(CCC(=O)NCCCCCCNC(=O)CCc2cc(C(C)(C)C)c(O)c(C(C)(C)C)c2)cc(C(C)(C)C)c1O`, the max response in test [2] was -24.8%. Besides, the Potency result in test [3], in [5], in test [9], in [6] and in test [8] was “inactive” in each case.
As to `Oc1ccc(-c2ccc(O)cc2)cc1`, the Potency entry in test [10], in test [3], in test [7], in test [4], in [9] and in [6] was “inactive” throughout. Moreover, the Potency entry in test [8] was “inactive”.
On to `CCCCCCCC/C=C\CCCCCCCC(=O)N(C)CC(=O)O`, for which the Potency result in [10], in test [7] and in [6] was “inactive” throughout. In addition, the Potency in [8] is 34.7 µM (active).
Take `O=C(c1ccccc1)c1cc(Cl)ccc1O`: the Potency result in [10], in [7], in [4], in [9] and in test [6] was “inactive” throughout. The max response in [2] was -24.1%.
With `CCCCOc1ccc(C(=O)CCN2CCCCC2)cc1`, the Potency in test [2] was 13.4 µM (active); in test [3], 16.9 µM (active); in [7] it was 19 µM (active); in test [4], 10.7 µM (active); in test [5], 19 µM (active); in test [9], 19 µM (active). Moreover, in test [8], the Potency is 19 µM (active). Besides, the Potency entry in [6] was “inactive”.
For the compound `CC(C)c1cccc(C(C)C)c1N1C(=O)c2ccc(O)cc2C1=O`, the Potency in test [10] was 43.6 µM (active); in [7], 24.5 µM (active); in test [4] it was 43.6 µM (active); in test [9] it was 24.5 µM (active). For the same compound, in [6], the Potency entry was “inactive”.
Consider `CN(Cc1cc(Br)cc(Br)c1N)C1CCCCC1`, for which the Potency result in [10], in test [4] and in [6] was “inactive” throughout. For the same compound, the Potency was 19 µM (active) in test [7] and 21.3 µM (active) in test [5].
Regarding `CCCCOCC`, the Potency entry in test [10], in test [7], in [5], in test [9] and in [8] was “inactive” throughout.
For `C[C@@H]1CC[C@H]2C(C)(C)[C@H]3C[C@@]12CC[C@@]3(C)O`, the Potency entry in [10] and in test [6] was “inactive” in each case. In addition, the max response in test [2] is -18.5%. Also, the Potency in test [3] is 38.8 µM (active); in [5], 48.9 µM (active); in test [9], 54.9 µM (active); in test [8], 38.8 µM (active).
With `CC(C)N=C(N)/N=C(\N)Nc1ccc(Cl)cc1`, the Potency entry in test [10], in [4], in test [6] and in test [8] was “inactive” in each case. In addition, the Potency in test [2], in test [5] and in test [9] was 26.8 µM (active) throughout.
Consider `CCOB(OCC)OCC`, for which the Potency result in test [10], in test [4] and in test [8] was “inactive” in each case.
Consider `CC(=O)c1ccccc1N`, for which the Potency result in test [10], in test [3], in test [7], in test [4], in test [5] and in test [9] was “inactive” each time. Besides, the Potency result in test [6] and in test [8] was “inactive” throughout.
Regarding `C=C1C(C)(C)[C@@]2(Cl)C(Cl)[C@]1(Cl)C(Cl)(Cl)C2(Cl)Cl` (stereo partly specified), the Potency result in test [7] and in [6] was “inactive” each time. Besides, the Potency in test [5] was 48.1 µM (active); in [9] it was 53.9 µM (active).
Take `CC(C)OC(=O)c1cc(C(=O)OC(C)C)cc([N+](=O)[O-])c1`: the Potency result in test [10], in [7], in test [4], in test [9] and in test [6] was “inactive” throughout.
Turning to `NC(=O)c1nc(-c2cccc(-c3cc(F)ccc3OCC(F)(F)C(F)(F)F)c2)n[nH]1`, the Potency result in [10], in test [4] and in test [6] was “inactive” each time. The Potency is 49 µM (active) in test [7], 43.6 µM (active) in test [5] and 43.6 µM (active) in test [9].
